Data taken from PubChem BioAssay AID1645850 (National Center for Advancing Translational Sciences (NCATS), 2021).
Inconclusive results are not listed. Activity calls are given as the source filed them. Calls follow the shape of the dose curve; as a rule, active = well fitted curve in the direction sought with a large enough effect in the repeat runs; inconclusive = weak or mixed curves, or another doubt; inactive = no such curve, though single readings can be large or run the other way.

Assay: Comparison of Janus kinase inhibitors to block the type I interferon pathway in human skeletal muscle cells: CTG Counterscreen
Source text: Assay Submitter (PI): Travis B. Kinder Ph.D.
National Center for Advancing Translational Sciences (NCATS)
The family of Janus kinases (JAK1, JAK2, JAK3, TYK2) mediate signal transduction from cytokine receptors through phosphorylation and activation of intracellular signaling pathways and transcription factors. Small molecule antagonists of JAKs (jakinibs) have been developed with varying selectivity for the use in malignancies and immune regulation. […] We have assayed a library of 48 jakinibs for their ability to inhibit the JAK1/TYK2-dependent type I interferon (IFN) - major histocompatibility complex (MHC) class I pathway in human skeletal muscle cells genome-engineered to fuse a pro-luminescent HiBiT peptide to endogenous MHC class I.
The assay utilized CRISPR/Cas9 genome-engineered immortalized human myoblasts, C25cl48, where a pro-luminescent reporter HiBit was fused to the C-terminus of endogenous MHC class I allele HLA-B*08:01 (HLA-B HiBit myoblasts) (Kinder et al., 2020). […] After 24 hrs of treatment, cells were assayed by CellTiter-Glo Luminescent Cell Viability Assay (Promega) and luminescence measured by a ViewLux 1430 Ultra HTS (Perkin Elmer). […]
7; Detector; 5 sec; Measure luminescence with ViewLux 1430 Ultra HTS (Perkin Elmer). […]

SMILES	outcome
CC1CCCCCC(=O)c2c(O)cc(O)cc2CC(=O)O1 (configuration not stated)	inactive
CC(C)(O)/C=C\C(=O)[C@](C)(O)[C@H]1[C@H](O)C[C@]2(C)[C@@H]3CC=C4[C@@H](C=C(O)C(=O)C4(C)C)[C@]3(C)C(=O)C[C@@]12C	inactive
